Our source for the z-score values is PubChem BioAssay.

Each structure is given as a SMILES string. The source made the active and inactive calls.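 The calls were made as follows: active = z-score of at least 1.8 in each of two replicates, scored against plate mean and spread of sample wells; inactive = the rest.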

A short description of this assay: galactose survival enhancers in mitochondrial complex I cybrids – cell-based, galactose medium, ATP luminescence, primary screen (AID 1645843).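 Also: positive z means more ATP and so rescue of galactose-driven cybrid death.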 As to conditions: complex I mutant cybrid cells, 72 h, active compounds read high.
Regarding `Cn1nccc1NC(=O)Cn1ccc(-c2cnn(-c3ccccc3F)c2)n1`, the z-score is -0.815 (inactive).

Take `Cc1ccsc1C(=O)N1CCC(n2cc(C(C)(C)O)nn2)CC1`: the z-score is -0.505 (inactive).

As for `CCC(C)C(c1nc(C(C)C)no1)N1Cc2ccccc2C1=O` (stereo unspecified), the z-score was -0.17 (inactive).

Take `Cc1c(C(F)(F)F)nc(-c2ccc(CN(C)Cc3ccccn3)cc2)[nH]c1=O`: the z-score is -0.485 (inactive).

For the compound `COc1ccc(-c2cccc(C(=O)c3nccn3C)c2)c(C)c1`, the z-score is -0.555 (inactive).

Take `CCCCCN1C(=O)C2(CCN(C(=O)N3CCCC3)CC2)Nc2ccccc21`: the z-score is -1.2 (inactive).

On to `O=C(Cn1cc(-c2cncnc2)cn1)Nc1ccnn1Cc1ccco1`, for which the z-score is 1.12 (inactive).

Turning to `CCC(CC)(CCC#N)CNCC1(N2CCOCC2)CCCC1`, the z-score was -0.575 (inactive).

On to `C=C1C2(C(=O)N3CCCC(C(=O)N4CCOCC4)C3)CCC(C2)C1(C)C` (stereo unspecified), for which the z-score was -0.555 (inactive).

With `CCCC(C)CN(CC)C1CCS(=O)(=O)C1` (stereo unspecified), the z-score is -0.55 (inactive).

Consider `CCn1ncc2[nH]c(-c3ccc(-c4ccccn4)cc3)nc21`, for which the z-score was -1.15 (inactive).

Turning to `Cc1ccc2c(=O)n(C3CC(C)(C)NC(C)(C)C3)cnc2c1C`, the z-score is -0.535 (inactive).

With `CN(CC1COc2ccccc2O1)C(=O)Nc1nncs1` (stereo unspecified), the z-score was -0.295 (inactive).

With `Cc1csc2c(=O)n(Cc3ccc(Cl)s3)cnc12`, the z-score was -0.505 (inactive).

As to `Cc1cc(NC(=O)Cn2ccc(-c3ccncc3)n2)n(-c2ccccn2)n1`, the z-score is 0.42 (inactive).

Consider `Cc1cccc2c(C(=O)N(C)C(C)C)cc(-c3cnn(C(C)C)c3)nc12`, for which the z-score was 2.17 (active).
